Measurements reported in the supplement of paper PMC10849652.
About 7,900 targets were measured; listed, in parts, are those with a hit and a random draw of the rest. About 0.6% of all pairs of compound and target were hits.

What was measured:
Test in all cases: log2 fold change, soluble protein after heating vs DMSO (PISA); higher = thermal stabilisation; K562 cells, 10 uM, 30 min; active = over 0.2 and 3.5 SD of the protein, either way, in both replicates (recomputed)
IRAK-1-4 Inhibitor I = compound: C1COCCN1CCN2C3=CC=CC=C3N=C2NC(=O)C4=CC(=CC=C4)[N+](=O)[O-] [IRAK-1-4 Inhibitor I]
Procedure, shortened: (§1)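 Soluble protein was defined as the supernatant after 21,000xg for 90 min. It came from K562 cells at 2×10^6 cells/mL given 10 μM compound for 30 min, heated in aliquots for 3 min across 48°C-58°C, pooled, and extracted in PBS with 0.5% NP-40 at 4°C, and was quantified by TMTpro 16plex LC-MS/MS with equalised channel sums. Thermal stability against control samples, from duplicates, is reported as log2 fold change.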

ibrutinib = compound: C=CC(=O)N1CCC[C@@H](n2nc(-c3ccc(Oc4ccccc4)cc3)c3c(N)ncnc32)C1 [ibrutinib]
Procedure, shortened: as §1

[1] = compound: CC(=O)c1cnc2ccc(-c3cc(Cl)c(O)c(Cl)c3)nc2c1N[C@H]1CC[C@H](CN(C)C)CC1
Procedure, shortened: as §1

[2] = compound: CC(C)(O)CC(=O)NCCn1ccc2ncnc(Nc3ccc(Oc4cccc(C(F)(F)F)c4)c(Cl)c3)c21
Procedure, shortened: as §1

[3] = compound: CC(C)C1=C2N=C(C=C(N2N=C1)NCC3=CC=CC=C3)NCCCCCCN
Procedure, shortened: as §1

pinometostat = compound: CC(C)N(C[C@H]1O[C@@H](n2cnc3c(N)ncnc32)[C@H](O)[C@@H]1O)[C@H]1C[C@@H](CCc2nc3cc(C(C)(C)C)ccc3[nH]2)C1 [pinometostat]
Procedure, shortened: as §1

[4] = compound: CC1=C(C(CC(=O)N1)C2=CC=C(C=C2)C(F)(F)F)C(=O)NC3=C(C=C4C(=C3)C=NN4)F
Procedure, shortened: as §1

[5] = compound: CC1=C(C2=C(C=C1)C(=O)C3=CC=CC=C3N2CCCN)C
Procedure, shortened: as §1

ralimetinib = compound: CC(C)(C)Cn1c(N)nc2ccc(-c3[nH]c(C(C)(C)C)nc3-c3ccc(F)cc3)nc21 [ralimetinib]
Procedure, shortened: as §1

[6] = compound: CC(C)C[C@@H](C=O)NC(=O)[C@H](CC(C)C)NC(=O)[C@H](CC(C)C)NC(=O)OCc1ccccc1
Procedure, shortened: as §1

UniProt O43924, sequence (O43924 whole entry, looked up): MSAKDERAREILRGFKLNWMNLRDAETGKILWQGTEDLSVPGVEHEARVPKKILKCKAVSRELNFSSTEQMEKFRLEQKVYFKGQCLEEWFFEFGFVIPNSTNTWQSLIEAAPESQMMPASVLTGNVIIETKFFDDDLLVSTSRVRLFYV
UniProt Q8N2W9, sequence (Q8N2W9 whole entry, looked up): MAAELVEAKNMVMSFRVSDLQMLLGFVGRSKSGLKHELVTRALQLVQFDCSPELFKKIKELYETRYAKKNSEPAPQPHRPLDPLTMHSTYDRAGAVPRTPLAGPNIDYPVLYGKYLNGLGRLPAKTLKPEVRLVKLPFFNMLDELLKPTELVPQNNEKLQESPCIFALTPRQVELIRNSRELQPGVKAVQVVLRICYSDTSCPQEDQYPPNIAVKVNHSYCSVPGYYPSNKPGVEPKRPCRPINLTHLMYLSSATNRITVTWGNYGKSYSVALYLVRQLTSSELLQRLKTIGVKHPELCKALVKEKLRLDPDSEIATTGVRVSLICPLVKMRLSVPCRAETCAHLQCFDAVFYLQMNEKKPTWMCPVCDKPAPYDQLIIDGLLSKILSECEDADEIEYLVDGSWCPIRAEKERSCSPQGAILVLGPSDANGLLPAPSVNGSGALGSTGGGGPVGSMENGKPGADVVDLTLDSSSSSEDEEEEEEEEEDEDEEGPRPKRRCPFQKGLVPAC
UniProt Q13362, sequence (Q13362 whole entry, looked up): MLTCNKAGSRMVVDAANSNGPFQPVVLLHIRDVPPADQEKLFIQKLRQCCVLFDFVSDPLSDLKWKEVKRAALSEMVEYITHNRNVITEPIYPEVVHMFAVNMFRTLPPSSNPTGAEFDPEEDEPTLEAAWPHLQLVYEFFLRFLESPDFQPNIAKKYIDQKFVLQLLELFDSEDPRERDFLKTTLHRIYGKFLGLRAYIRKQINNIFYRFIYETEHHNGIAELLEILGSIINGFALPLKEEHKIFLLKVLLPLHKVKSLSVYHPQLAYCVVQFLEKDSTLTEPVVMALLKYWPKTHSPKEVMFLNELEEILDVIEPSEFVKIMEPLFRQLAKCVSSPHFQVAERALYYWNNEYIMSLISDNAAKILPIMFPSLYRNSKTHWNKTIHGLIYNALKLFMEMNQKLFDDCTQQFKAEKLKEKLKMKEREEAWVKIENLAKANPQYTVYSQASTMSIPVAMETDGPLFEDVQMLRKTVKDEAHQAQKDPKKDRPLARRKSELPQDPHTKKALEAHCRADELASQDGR
UniProt Q5JVF3, sequence (Q5JVF3 whole entry, looked up): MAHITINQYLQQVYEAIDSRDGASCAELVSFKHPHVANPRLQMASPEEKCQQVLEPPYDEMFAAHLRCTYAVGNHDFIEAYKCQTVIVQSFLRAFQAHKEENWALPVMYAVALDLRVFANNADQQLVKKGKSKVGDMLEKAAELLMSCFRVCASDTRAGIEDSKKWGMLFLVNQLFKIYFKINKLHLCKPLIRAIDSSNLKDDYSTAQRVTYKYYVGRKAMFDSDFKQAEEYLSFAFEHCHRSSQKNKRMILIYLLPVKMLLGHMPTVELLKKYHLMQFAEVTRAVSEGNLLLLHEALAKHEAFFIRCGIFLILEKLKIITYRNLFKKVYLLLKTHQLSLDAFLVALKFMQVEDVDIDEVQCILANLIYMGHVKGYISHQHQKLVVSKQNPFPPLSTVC
UniProt Q15173, sequence (Q15173 whole entry, looked up): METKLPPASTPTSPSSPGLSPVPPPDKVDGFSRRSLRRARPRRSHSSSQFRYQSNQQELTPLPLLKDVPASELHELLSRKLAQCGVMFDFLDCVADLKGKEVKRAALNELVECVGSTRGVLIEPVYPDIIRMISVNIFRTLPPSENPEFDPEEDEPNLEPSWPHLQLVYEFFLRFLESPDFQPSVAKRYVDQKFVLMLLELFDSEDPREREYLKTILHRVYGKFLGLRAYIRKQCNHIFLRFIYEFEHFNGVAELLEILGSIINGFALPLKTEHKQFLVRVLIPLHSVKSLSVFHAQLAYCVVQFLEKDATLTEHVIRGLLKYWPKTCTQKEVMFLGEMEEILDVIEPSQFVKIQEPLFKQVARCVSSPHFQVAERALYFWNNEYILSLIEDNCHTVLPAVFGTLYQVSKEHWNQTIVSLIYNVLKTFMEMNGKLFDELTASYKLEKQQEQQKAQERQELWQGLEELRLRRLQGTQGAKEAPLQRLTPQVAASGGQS
UniProt O60237, sequence (O60237 whole entry, looked up): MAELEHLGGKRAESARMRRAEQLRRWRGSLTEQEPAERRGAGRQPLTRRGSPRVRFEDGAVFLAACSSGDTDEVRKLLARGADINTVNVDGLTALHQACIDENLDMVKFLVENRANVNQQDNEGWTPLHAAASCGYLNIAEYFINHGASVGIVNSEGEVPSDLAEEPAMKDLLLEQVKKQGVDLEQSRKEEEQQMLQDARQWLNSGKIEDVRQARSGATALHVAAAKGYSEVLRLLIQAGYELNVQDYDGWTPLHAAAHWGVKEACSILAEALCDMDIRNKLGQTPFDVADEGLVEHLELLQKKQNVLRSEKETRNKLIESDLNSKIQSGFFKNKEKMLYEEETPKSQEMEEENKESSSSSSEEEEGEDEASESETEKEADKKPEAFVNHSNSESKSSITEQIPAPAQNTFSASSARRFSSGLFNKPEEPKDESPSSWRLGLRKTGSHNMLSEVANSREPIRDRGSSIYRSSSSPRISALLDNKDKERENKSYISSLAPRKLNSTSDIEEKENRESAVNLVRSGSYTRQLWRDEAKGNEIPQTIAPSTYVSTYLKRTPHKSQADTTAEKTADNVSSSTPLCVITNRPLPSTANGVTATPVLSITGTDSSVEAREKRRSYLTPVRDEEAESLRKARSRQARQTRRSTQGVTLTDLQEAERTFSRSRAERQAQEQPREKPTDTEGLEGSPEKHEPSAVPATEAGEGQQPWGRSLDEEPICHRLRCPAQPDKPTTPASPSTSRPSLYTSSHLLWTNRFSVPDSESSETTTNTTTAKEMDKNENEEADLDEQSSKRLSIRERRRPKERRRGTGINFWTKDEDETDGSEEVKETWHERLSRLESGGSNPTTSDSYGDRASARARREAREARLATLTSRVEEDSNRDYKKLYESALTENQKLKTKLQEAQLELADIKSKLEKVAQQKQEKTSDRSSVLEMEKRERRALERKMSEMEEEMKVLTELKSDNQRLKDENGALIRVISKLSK
UniProt P14618, sequence (P14618 whole entry, looked up): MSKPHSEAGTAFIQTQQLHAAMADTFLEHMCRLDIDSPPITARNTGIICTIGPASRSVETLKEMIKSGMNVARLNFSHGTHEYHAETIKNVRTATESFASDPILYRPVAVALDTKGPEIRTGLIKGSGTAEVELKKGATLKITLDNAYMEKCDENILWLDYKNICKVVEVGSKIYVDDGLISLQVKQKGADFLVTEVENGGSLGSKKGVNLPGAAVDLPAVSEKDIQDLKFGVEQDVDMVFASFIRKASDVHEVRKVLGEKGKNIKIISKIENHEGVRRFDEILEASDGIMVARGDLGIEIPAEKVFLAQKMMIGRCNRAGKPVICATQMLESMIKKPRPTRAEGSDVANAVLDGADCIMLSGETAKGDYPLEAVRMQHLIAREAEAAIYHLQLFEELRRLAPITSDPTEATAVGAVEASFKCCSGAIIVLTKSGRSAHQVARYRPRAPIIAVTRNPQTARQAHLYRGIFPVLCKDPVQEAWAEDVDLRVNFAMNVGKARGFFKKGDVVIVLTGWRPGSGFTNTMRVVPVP
UniProt Q8N5Y8, sequence (Q8N5Y8 whole entry, looked up): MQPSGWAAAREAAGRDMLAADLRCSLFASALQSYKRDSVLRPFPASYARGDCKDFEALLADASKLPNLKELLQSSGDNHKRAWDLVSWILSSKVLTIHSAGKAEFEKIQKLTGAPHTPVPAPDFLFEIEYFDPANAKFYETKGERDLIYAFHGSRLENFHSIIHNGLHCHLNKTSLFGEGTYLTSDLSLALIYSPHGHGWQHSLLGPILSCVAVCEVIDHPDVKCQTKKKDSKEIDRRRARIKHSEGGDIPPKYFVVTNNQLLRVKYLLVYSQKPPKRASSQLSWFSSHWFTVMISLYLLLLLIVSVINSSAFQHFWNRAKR
UniProt P60484, sequence (P60484 whole entry, looked up): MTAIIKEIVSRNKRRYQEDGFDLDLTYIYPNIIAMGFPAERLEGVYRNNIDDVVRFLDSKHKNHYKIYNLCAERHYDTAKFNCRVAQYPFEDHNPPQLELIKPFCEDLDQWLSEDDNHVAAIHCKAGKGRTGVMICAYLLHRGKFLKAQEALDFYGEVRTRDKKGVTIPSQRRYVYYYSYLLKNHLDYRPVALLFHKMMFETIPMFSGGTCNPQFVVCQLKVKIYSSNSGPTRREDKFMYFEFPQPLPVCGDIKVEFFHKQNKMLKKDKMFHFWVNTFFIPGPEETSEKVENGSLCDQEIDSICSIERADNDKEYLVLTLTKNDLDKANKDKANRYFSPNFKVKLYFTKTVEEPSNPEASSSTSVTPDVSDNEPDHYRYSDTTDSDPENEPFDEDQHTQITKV

Row | Target | log2 fold change (IRAK-1-4 Inhibitor I) | log2 fold change (ibrutinib) | log2 fold change [1] | log2 fold change [2] | log2 fold change [3] | log2 fold change (pinometostat) | log2 fold change [4] | log2 fold change [5] | log2 fold change (ralimetinib) | log2 fold change [6]
1 | PDE6D (UniProt O43924) | 0.037 (inactive) | 0.086 (inactive) | -0.051 (inactive) | 0.003 (inactive) | 0.164 (inactive) | 0.017 (inactive) | -0.016 (inactive) | -0.01 (inactive) |  | 
2 | PPP1R12B isoform 6 (UniProt O60237) |  | 0.075 (inactive) |  |  | -0.074 (inactive) |  | -0.346 (active) |  |  | 
3 | PIAS4 (UniProt Q8N2W9) | -0.111 (inactive) |  |  | -0.781 (active) |  | 0.037 (inactive) |  | -0.275 (inactive) | -0.005 (inactive) | 0.035 (inactive)
4 | PTPA (UniProt A6PVN8) |  | 0.063 (inactive) | -0.241 (inactive) | -0.052 (inactive) | 0.122 (inactive) |  | 0.026 (inactive) | -0.104 (inactive) | -0.07 (inactive) | -0.002 (inactive)
5 | PSMA3 (UniProt H0YJ03) | 0.023 (inactive) |  | 0.052 (inactive) |  |  | 0.061 (inactive) |  | 0.046 (inactive) | 0.14 (inactive) | 0.067 (inactive)
6 | PPP2R5C isoform 2 (UniProt Q13362) | -0.036 (inactive) | -0.038 (inactive) |  |  | -0.146 (inactive) | -0.017 (inactive) |  |  | 0.026 (inactive) | -0.095 (inactive)
7 | PKM isoform 2 (UniProt P14618) | -0.018 (inactive) |  | 0 (inactive) | -0.561 (active) |  | 0.08 (inactive) | -0.068 (inactive) | 0.034 (inactive) | 0.054 (inactive) | 0.023 (inactive)
8 | PSMA3 (UniProt G3V4X5) | -0.451 (inactive) | -0.065 (inactive) |  |  |  | -0.001 (inactive) |  |  | -0.114 (inactive) | 0.733 (active)
9 | PSMC1 (UniProt G3V4X1) |  |  |  |  | -0.089 (inactive) |  | 0.029 (inactive) |  |  | 
10 | PPP2R5B (UniProt Q15173) |  | -0.083 (inactive) | 0.165 (inactive) |  | 0.092 (inactive) |  | 0.037 (inactive) |  |  | 
11 | PSD3 (UniProt Q9NYI0) | 0.014 (inactive) |  | -0.024 (inactive) |  |  | -0.037 (inactive) | -0.016 (inactive) |  | -0.026 (inactive) | -0.055 (inactive)
12 | PCBP2 (UniProt F8VZX2) | -0.177 (inactive) | 0.212 (inactive) |  |  | -0.127 (inactive) | 0.136 (inactive) | 0.128 (inactive) |  | -0.004 (inactive) | 0.138 (inactive)
13 | PCID2 (UniProt Q5JVF3) | -0.008 (inactive) | -0.015 (inactive) |  | 0.063 (inactive) | -0.428 (active) | 0.037 (inactive) | 0.035 (inactive) | 0.06 (inactive) | 0.007 (inactive) | -0.02 (inactive)
14 | PARP16 isoform 3 (UniProt Q8N5Y8) | -0.036 (inactive) | -0.13 (inactive) | -0.003 (inactive) | 0.032 (inactive) | -0.012 (inactive) | -0.097 (inactive) | -0.009 (inactive) | -0.027 (inactive) |  | 
15 | PTEN isoform 2 (UniProt P60484) | -0.227 (inactive) |  |  |  | -0.629 (active) | -0.006 (inactive) |  |  | 0.062 (inactive) | 0.083 (inactive)
16 | PKM (UniProt P14618) | 0.012 (inactive) |  | -0.011 (inactive) | -0.02 (inactive) | 0.079 (inactive) | -0.033 (inactive) | 0.021 (inactive) | 0.036 (inactive) | -0.018 (inactive) | -0.013 (inactive)
